In PubChem BioAssay (Tox21):
Results filed as inconclusive are left out. Where a call stands in place of a potency, no number is given. Activity calls are given as the source filed them. Unless noted, calls come from the whole dose curve; as a rule, active = well fitted curve in the direction sought with a large enough effect in the repeat runs; inconclusive = weak or mixed curves; inactive = no such curve, though single readings can be large; an effect the other way counts as inactive or inconclusive.

How the values were obtained:
[1] = qHTS assay to identify small molecule antagonists of the glucocorticoid receptor (GR) signaling pathway - cell viability counter screen (AID 720693); note: nearly all actives have a fitted effect of over 55% in size
[2] = qHTS assay for identifying genotoxic compounds that show differential cytotoxicity against isogenic chicken DT40 cell lines with known DNA damage response pathways - wild type cell line (AID 743012); note: nearly all actives have a fitted effect of over 60% in size; note: potency is the fitted concentration of half-maximal effect
In short: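 Endpoint: CellTiter-Glo luminescence, 30 min RT. Cells: wild type DT40, 300/well. Exposure: compounds in DMSO, 40 h, 37 C/5% CO2, after ~0.5 h pre-incubation.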

[3] = qHTS assay for identifying genotoxic compounds that show differential cytotoxicity against isogenic chicken DT40 cell lines with known DNA damage response pathways - Rev3 mutant cell line (AID 743014); note: nearly all actives have a fitted effect of over 55% in size; note: potency is the fitted concentration of half-maximal effect
[4] = qHTS assay for identifying genotoxic compounds that show differential cytotoxicity against isogenic chicken DT40 cell lines with known DNA damage response pathways - Rad54/Ku70 mutant cell line (AID 743015); note: nearly all actives have a fitted effect of over 60% in size; note: potency is the fitted concentration of half-maximal effect
[5] = qHTS assay to identify small molecule antagonists of the androgen receptor (AR) signaling pathway - cell viability counter screen (AID 743033; note: nearly all actives have a fitted effect of over 45% in size)
[6] = molecular target: Androgen receptor (Homo sapiens) (UniProt P10275); assay: qHTS assay to identify small molecule agonists of the androgen receptor (AR) signaling pathway (AID 743036; active = well fitted activation curve with a large enough effect in the signal ratio in the repeat runs, with a control signal flat, not every such curve was filed as active; the % refers to the signal ratio)
Androgen receptor (Homo sapiens), sequence (P10275 whole entry, looked up): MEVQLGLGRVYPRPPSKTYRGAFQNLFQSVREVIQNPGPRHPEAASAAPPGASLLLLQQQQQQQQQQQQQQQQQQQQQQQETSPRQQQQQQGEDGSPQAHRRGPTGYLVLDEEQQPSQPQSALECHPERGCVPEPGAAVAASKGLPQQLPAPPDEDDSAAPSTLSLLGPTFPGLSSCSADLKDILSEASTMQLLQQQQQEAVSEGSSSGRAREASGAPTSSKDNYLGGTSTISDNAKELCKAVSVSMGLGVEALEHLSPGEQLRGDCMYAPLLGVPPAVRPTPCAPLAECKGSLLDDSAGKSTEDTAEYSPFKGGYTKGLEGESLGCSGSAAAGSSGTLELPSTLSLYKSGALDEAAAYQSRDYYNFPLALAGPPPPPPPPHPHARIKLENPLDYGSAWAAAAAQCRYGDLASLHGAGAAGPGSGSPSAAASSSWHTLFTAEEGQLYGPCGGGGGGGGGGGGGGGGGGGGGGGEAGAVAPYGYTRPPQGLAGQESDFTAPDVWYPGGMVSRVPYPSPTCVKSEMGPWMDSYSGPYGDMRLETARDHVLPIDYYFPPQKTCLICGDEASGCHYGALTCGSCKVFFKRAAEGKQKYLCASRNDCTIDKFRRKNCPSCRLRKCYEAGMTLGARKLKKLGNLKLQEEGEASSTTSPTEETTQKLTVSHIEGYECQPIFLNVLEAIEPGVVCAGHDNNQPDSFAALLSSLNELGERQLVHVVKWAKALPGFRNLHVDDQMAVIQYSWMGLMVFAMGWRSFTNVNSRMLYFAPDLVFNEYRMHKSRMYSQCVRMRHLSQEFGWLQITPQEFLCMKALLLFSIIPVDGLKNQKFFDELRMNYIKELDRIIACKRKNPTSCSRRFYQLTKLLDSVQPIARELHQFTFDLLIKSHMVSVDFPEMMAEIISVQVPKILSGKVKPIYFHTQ
In short: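 Reporter line: GeneBLAzer AR-UAS-bla-GripTite (HEK293). Steps: plate cells, 4 h rest, add compounds, 16 h at 37C, add LiveBLAzer B/G substrate, 2 h at RT, read fluorescence.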

[7] = molecular target: Androgen receptor (Homo sapiens) (UniProt P10275); assay: qHTS assay to identify small molecule agonists of the androgen receptor (AR) signaling pathway using the MDA cell line (AID 743040; note: nearly all actives have a fitted effect of over 20% in size)
In short: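 Luciferase agonist assay: 16 h compound exposure at 37C without CO2 in MDA-kb2 AR-luc cells, whose MMTV promoter responds to both AR and GR. Luminescence measured after 30 min room-temperature incubation with ONE-Glo.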

[8] = qHTS assay to identify small molecule antagonists of the androgen receptor (AR) signaling pathway using the MDA cell line - cell viability counter screen (AID 743041; note: nearly all actives have a fitted effect of over 45% in size; note: potency is the fitted concentration of half-maximal effect)
In short: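 Viability read by CellTiter-Fluor fluorescence in the same wells as the antagonist screen, added after 15.5 h of a 16 h, 37C exposure. Human breast carcinoma MDA-kb2 AR-luc cells, compounds co-dosed with agonist R1881.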

[9] = qHTS assay to identify small molecule antagonists of the thyroid receptor (TR) signaling pathway - cell viability counter screen (AID 743064); note: nearly all actives have a fitted effect of over 50% in size; note: potency is the fitted concentration of half-maximal effect
In short: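 Plate GH3.TRE-Luc cells; incubate 4 h at 37 °C; add compound, then T3 to 1 nM final; incubate 23.5 h; add CellTiter-Fluor; incubate 30 min at 37 °C, 5% CO2; read fluorescence.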

[10] = qHTS assay to identify small molecule antagonists of the thyroid receptor (TR) signaling pathway (AID 743065); note: nearly all actives have a fitted effect of over 55% in size; note: potency is the fitted concentration of half-maximal effect
In short: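 Antagonism measured as loss of luciferase signal in GH3 cells stably carrying a TRE-luciferase reporter, co-treated with compound and T3 (1 nM final) for 23.5 h at 37 C. Viability was read in the same well by CellTiter-Fluor.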

[11] = qHTS assay to identify small molecule antagonists of the estrogen receptor alpha (ER-alpha) signaling pathway - cell viability counter screen (AID 743074; calls by dose curve;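 note: HEK293 cells carrying ER-alpha-UAS-bla reporter stimulated with 17beta-estradiol; nearly all actives have a fitted effect of over 45% in size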)
[12] = molecular target: Estrogen receptor (Homo sapiens) (UniProt P03372); assay: qHTS assay to identify small molecule agonists of the estrogen receptor alpha (ER-alpha) signaling pathway (AID 743075; calls by dose curve;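 note: HEK293 GripTite cells with ER-alpha and UAS-driven beta-lactamase reporter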)
Estrogen receptor (Homo sapiens), sequence (P03372 whole entry, looked up): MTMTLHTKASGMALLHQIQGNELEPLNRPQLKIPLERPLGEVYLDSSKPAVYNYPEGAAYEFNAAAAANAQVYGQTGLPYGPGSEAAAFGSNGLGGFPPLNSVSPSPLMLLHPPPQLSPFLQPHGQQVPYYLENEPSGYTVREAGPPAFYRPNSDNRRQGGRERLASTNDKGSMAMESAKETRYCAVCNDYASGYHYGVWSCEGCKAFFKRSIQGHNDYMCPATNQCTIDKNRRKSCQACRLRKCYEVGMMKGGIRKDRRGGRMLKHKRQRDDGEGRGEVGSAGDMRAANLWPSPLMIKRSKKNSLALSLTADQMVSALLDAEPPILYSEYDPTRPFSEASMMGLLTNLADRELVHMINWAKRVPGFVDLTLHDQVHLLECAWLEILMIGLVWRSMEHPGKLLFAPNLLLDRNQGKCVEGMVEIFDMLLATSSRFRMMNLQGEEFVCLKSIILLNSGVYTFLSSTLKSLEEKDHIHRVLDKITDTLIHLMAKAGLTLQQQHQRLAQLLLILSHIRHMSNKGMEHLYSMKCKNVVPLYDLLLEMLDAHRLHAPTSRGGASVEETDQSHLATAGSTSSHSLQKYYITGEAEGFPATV

[13] = molecular target: Estrogen receptor (Homo sapiens) (UniProt P03372); assay: qHTS assay to identify small molecule agonists of the estrogen receptor alpha (ER-alpha) signaling pathway using the BG1 cell line (AID 743079); details: BG1Luc4E2 cells, ERE-luciferase agonist, 22 h; activation: at 70.3 µM (top of the series); note: nearly all actives have a fitted effect of over 20% in size; note: potency is the fitted concentration of half-maximal effect
[14] = qHTS assay to identify small molecule antagonists of the estrogen receptor alpha (ER-alpha) signaling pathway using the BG1 cell line (AID 743080; calls by dose curve;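 note: BG1 cells stimulated with 17beta-estradiol alongside compound; nearly all actives have a fitted effect of over 25% in size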)
In short: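 Luminescence from a 4×ERE-luciferase reporter in BG1-Luc-4E2 cells served as read-out. Cells, pre-cultured 5 days in stripped-serum phenol-red-free medium, were exposed to compound with 17beta-estradiol co-stimulation for 21.5 h at 37 C.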

[15] = qHTS assay to identify small molecule antagonists of the estrogen receptor alpha (ER-alpha) signaling pathway using the BG1 cell line - cell viability counter screen (AID 743081);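 note: compound given together with 17beta-estradiol as the ER stimulus; nearly all actives have a fitted effect of over 45% in size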
Aromatase (Homo sapiens) = Aromatase (Homo sapiens) (UniProt P11511); assay: qHTS assay to identify aromatase inhibitors (AID 743083); note: nearly all actives have a fitted effect of over 55% in size
Aromatase (Homo sapiens), sequence (P11511 whole entry, looked up): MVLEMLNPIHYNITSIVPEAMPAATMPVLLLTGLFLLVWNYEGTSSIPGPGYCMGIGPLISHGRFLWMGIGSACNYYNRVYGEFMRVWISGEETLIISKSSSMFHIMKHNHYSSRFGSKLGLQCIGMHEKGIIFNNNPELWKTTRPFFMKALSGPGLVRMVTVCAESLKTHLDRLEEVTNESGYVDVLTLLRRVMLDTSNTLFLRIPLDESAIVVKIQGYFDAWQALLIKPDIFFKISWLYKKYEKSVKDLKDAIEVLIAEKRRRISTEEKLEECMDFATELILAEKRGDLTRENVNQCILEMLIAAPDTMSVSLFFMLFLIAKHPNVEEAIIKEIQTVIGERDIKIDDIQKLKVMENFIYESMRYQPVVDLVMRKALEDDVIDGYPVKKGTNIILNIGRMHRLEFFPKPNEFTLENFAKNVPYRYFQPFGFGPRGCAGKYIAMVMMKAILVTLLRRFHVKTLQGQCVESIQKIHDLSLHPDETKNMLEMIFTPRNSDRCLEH

[16] = system: thyroid hormone receptor (rat, GH3 cells); assay: qHTS assay to identify small molecule agonists of the thyroid receptor (TR) signaling pathway (AID 743066; calls by dose curve)
[17] = molecular target: Estrogen receptor (Homo sapiens) (UniProt P03372); assay: qHTS assay to identify small molecule antagonists of the estrogen receptor alpha (ER-alpha) signaling pathway (AID 743069; active = well fitted curve in the direction sought with a large enough effect in the signal ratio in the repeat runs, not every such curve was filed as active; the % refers to the signal ratio)
In short: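 Antagonist mode: compounds in DMSO were co-added with 17beta-estradiol to ER-alpha-bla HEK293 cells (2% charcoal-stripped serum) and left 18 h at 37C. Reporter inhibition was measured as FRET fluorescence after 2 h LiveBLAzer substrate at room temperature.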

[18] = molecular target: Androgen receptor (Homo sapiens) (UniProt P10275); assay: qHTS assay to identify small molecule antagonists of the androgen receptor (AR) signaling pathway using the MDA cell line (AID 743042; note: nearly all actives have a fitted effect of over 55% in size; note: potency is the fitted concentration of half-maximal effect)
In short: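 Antagonist mode: compounds plus R1881 agonist added to MDA-kb2 AR-luc cells, incubated 16 h at 37C. Luciferase reporter luminescence quantified, with multiplexed CellTiter-Fluor readout for cell viability.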

[19] = molecular target: Androgen receptor (Homo sapiens) (UniProt P10275); assay: qHTS assay to identify small molecule antagonists of the androgen receptor (AR) signaling pathway (AID 743035; active = well fitted inhibition curve with a large enough effect in the signal ratio in the repeat runs, not every such curve was filed as active; the % refers to the signal ratio)
In short: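 R1881 agonist challenge of a HEK293 UAS-beta-lactamase AR reporter line in the presence of compound (16 h, 37C); signal taken as FRET fluorescence after 2 h with LiveBLAzer B/G substrate at room temperature.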

| Compound | Potency [1] | Potency [2] | Potency [3] | Potency [4] | Potency [5] | Potency [6] | Potency [7] | Potency [8] | Potency [9] | Potency [10] | Potency [11] | Potency [12] | Potency [13] | Potency [14] | Potency [15] | Potency (Aromatase (Homo sapiens)) | Potency [16] | Potency [17] | Potency [18] | Potency [19] |
| --- | --- | --- | --- | --- | --- | --- | --- | --- | --- | --- | --- | --- | --- | --- | --- | --- | --- | --- | --- | --- |
| CN1CCC(CN2c3ccccc3Sc3ccccc32)C1 (centres undefined) | inactive | 5.96 µM (active) | 4.22 µM (active) | 5.96 µM (active) | inactive | inactive | inactive | inactive | 10.6 µM (active) | 11.9 µM (active) | inactive | inactive | inactive | inactive | inactive | inactive | – | – | – | – |
| C[C@@H]1C/C=C/C=C/C=C/C=C/[C@H](O[C@@H]2O[C@H](C)[C@@H](O)[C@H](N)[C@@H]2O)C[C@@H]2O[C@](O)(C[C@@H](O)C[C@H]3O[C@@H]3/C=C/C(=O)O1)C[C@H](O)[C@H]2C(=O)O | inactive | inactive | inactive | inactive | inactive | – | – | inactive | inactive | inactive | inactive | inactive | inactive | inactive | inactive | inactive | inactive | inactive | – | – |
| NC(=O)c1ccc[n+]([C@@H]2O[C@H](COP(=O)([O-])OP(=O)(O)OC[C@H]3O[C@@H](n4cnc5c(N)ncnc54)[C@H](O)[C@@H]3O)[C@@H](O)[C@H]2O)c1 | inactive | inactive | inactive | inactive | inactive | inactive | inactive | inactive | – | inactive | – | inactive | inactive | inactive | inactive | inactive | inactive | inactive | inactive | – |
| CCCc1ccc(C(=O)O)cc1 | inactive | inactive | inactive | inactive | inactive | – | – | inactive | inactive | inactive | inactive | inactive | inactive | inactive | inactive | inactive | inactive | inactive | – | – |
| CCC(C)[C@@H](N)C(=O)O (some centres undefined) | inactive | inactive | inactive | inactive | inactive | – | – | inactive | inactive | inactive | inactive | inactive | inactive | inactive | inactive | inactive | inactive | inactive | – | – |
| O=S(=O)(O)Oc1ccc(C(c2ccc(OS(=O)(=O)O)cc2)c2ccccn2)cc1 | inactive | inactive | inactive | inactive | inactive | – | – | inactive | inactive | inactive | inactive | inactive | inactive | inactive | – | inactive | inactive | inactive | – | – |
| COc1cc(Br)c(C[N+]2(CCOCCC3CCC4CC3C4(C)C)CCOCC2)cc1OC (centres undefined) | inactive | 1.5 µM (active) | 2.66 µM (active) | 2.66 µM (active) | inactive | – | inactive | inactive | – | – | inactive | inactive | inactive | inactive | inactive | – | – | inactive | – | – |
| C[N@+]12CCCC[C@@H]1CCC(=C(c1cccs1)c1cccs1)C2 | inactive | 5.96 µM (active) | 10.6 µM (active) | 8.41 µM (active) | inactive | – | – | 26.6 µM (active) | inactive | inactive | inactive | inactive | inactive | inactive | inactive | inactive | inactive | inactive | 18.8 µM (active) | inactive |
| OC(CN1CCCCC1)c1cc(-c2ccccc2)on1 (centres undefined) | inactive | inactive | inactive | inactive | inactive | – | – | inactive | inactive | inactive | inactive | inactive | 23.7 µM (active) | – | inactive | inactive | inactive | inactive | inactive | inactive |
| O=S(O)CNc1ccc(S(=O)(=O)c2ccc(NCS(=O)O)cc2)cc1 | inactive | inactive | inactive | inactive | inactive | – | – | inactive | inactive | inactive | inactive | inactive | inactive | inactive | inactive | inactive | inactive | inactive | – | – |
| CN[C@@H]1[C@H](O[C@H]2[C@H](O[C@H]3[C@H](O)[C@@H](O)[C@H](N=C(N)N)[C@@H](O)[C@@H]3N=C(N)N)O[C@@H](C)[C@]2(O)CO)O[C@@H](CO)[C@H](O)[C@H]1O | inactive | inactive | inactive | inactive | inactive | – | inactive | – | inactive | – | inactive | – | – | – | inactive | inactive | – | – | inactive | inactive |
| Cn1nnnc1SCC1=C(C(=O)O)N2C(=O)[C@@H](NC(=O)[C@H](OC=O)c3ccccc3)[C@H]2SC1 | inactive | inactive | inactive | inactive | inactive | – | – | inactive | inactive | inactive | inactive | inactive | inactive | inactive | inactive | inactive | inactive | inactive | – | – |
| CN1CCN(C2=Nc3ccccc3Cc3ccccc32)CC1 | inactive | 26.6 µM (active) | 23.7 µM (active) | 29.8 µM (active) | inactive | – | – | inactive | 13.3 µM (active) | 23.7 µM (active) | inactive | inactive | inactive | inactive | inactive | inactive | inactive | inactive | – | – |
